Reference: PubChem BioAssay (NCI)
This is part of a sample that, as a whole, favours compounds with a hit. Of some 79,000 tested, about 15% had one in any assay. Values without a mark were called inactive. Active and inactive are the calls of the source. Rule as the data show it: active = growth inhibition above about 70%; inactive = the rest.

Assay: NCI Yeast Anticancer Drug Screen. Data for the mec2-1 strain (AID 157)
Conditions: S. cerevisiae mec2-1 strain, at 50.0 µM (retest, dose inferred, filed as 5.0), hits give high values
Outline: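 Test agents were screened against the mec2-1 yeast strain, with defined DNA repair or cell cycle alteration. Growth was scored as inhibition against vehicle-only controls.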

Q: With `CC(C)(C)CC(C)(C)c1ccc(O)cc1` as the molecule, how does the growth inhibition read?
A: 99% (active)

Q: Which growth inhibition does the source give for `CC[n+]1c(/C=C/c2ccc(N(CCCl)CCCl)cc2)ccc2cc(I)ccc21` here?
A: 99% (active)

Q: With `CCCCCCC1CCC2CCCC(C)N12` (centres undefined) as the molecule, how does the growth inhibition read?
A: 25%

Q: Which growth inhibition does the source give for `C[N+](C)(C)CC1CCC(C[N+](C)(C)C)C1=O` (centres undefined) here?
A: 26%

Q: With `CCC[CH2][Sn]1([CH2]CCC)[O]C(=O)c2cc(C)ccc2[O]1` as the molecule, how does the growth inhibition read?
A: 98% (active)

Q: With `COc1ccc(CC2C(=O)NC(C)C(=O)N(C)C3C(=O)N(C)C(Cc4ccc(O)c(c4)Oc4ccc(cc4)C3O)C(=O)NC(C)C(=O)NC(C)C(=O)N2C)cc1` (centres undefined) as the molecule, how does the growth inhibition read?
A: 69%

Q: For `CC(=O)Nc1cccc([As+](C)(c2cccc(NC(C)=O)c2)c2cccc(NC(C)=O)c2)c1`, which growth inhibition is on record?
A: 14%

Q: Which growth inhibition does the source give for `COC1OC(COC(C)=O)C(OC(C)=O)C(OC(C)=O)[C]1(OC(C)=O)[Hg][O]C(C)=O` (centres undefined) here?
A: 100% (active)

Q: With `CCOC(=O)C(NC(=O)C(Cc1ccc(N(CCCl)CCCl)cc1)NC(C)=O)C(C)C` (centres undefined) as the molecule, how does the growth inhibition read?
A: -1%

Q: For `CN1c2cccc[c]2[Sn]([CH3])([CH3])[c]2ccccc21`, which growth inhibition is on record?
A: 99% (active)

Q: Which growth inhibition does the source give for `Cc1ccc(C(=O)OC(C(=O)O)C(OC(=O)c2ccc(C)cc2)C(=O)O)cc1` (centres undefined) (tested in a mixture with another compound) here?
A: 61%

Q: With `CC(C)(c1ccccc1)c1ccc(O)cc1` as the molecule, how does the growth inhibition read?
A: 88% (active)

Q: Which growth inhibition does the source give for `CC1(C)N=C(N)N=C(N)N1CCCOc1ccc(NC(=O)c2ccc(S(=O)(=O)F)cc2)cc1` here?
A: 30%

Q: Which growth inhibition does the source give for `CC1=CC2OC3CC4OC(=O)/C=C/C=C/C(=O)OCCC(C)C(O)C(=O)OCC2(CC1O)C4(C)C31CO1` (centres undefined) here?
A: 98% (active)
